# In the library only some 3% were active in any assay of this set; here they are far more common.
# SENP6 inh = inhibitors of human SENP6 protease. 330,000 tested, 1.8% active. Recombinant SENP6 catalytic domain, aminoluciferin luminescence. AID 2599. Q9GZR1. inhibition, % at 10 µM;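 active = inhibition above about 50% at the single tested dose, limit read from the data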;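 note: plate controls were DMSO wells with enzyme for no effect and DMSO wells lacking enzyme for full effect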
# SENP8 block-1 = SENP8 protease inhibition; Q96LD8; purified SENP8, Z-RLRGG-aminoluciferin cleavage, luminescence; inhibition, % at 10 µM; 330,000 tested, 1.2% active; in the data active = inhibition above about 50%
# Target sequence (Q96LD8 whole entry, looked up): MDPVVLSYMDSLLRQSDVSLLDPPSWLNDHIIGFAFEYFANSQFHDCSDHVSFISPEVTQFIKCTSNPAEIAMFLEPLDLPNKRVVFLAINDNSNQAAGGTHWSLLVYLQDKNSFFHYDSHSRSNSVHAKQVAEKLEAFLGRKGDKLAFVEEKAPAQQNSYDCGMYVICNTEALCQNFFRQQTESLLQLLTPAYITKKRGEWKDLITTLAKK
# SENP7 block = blocks the human protease SENP7; Q9BQF6; recombinant SENP7, Z-RLRGG-aminoluciferin luminescence, 40 min; inhibition, % at 5 µM; 330,000 tested, 1.5% active; AID 434973;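 active = inhibition above about 50% at the single test dose, limit read from the data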;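 note: plate controls were DMSO with enzyme for no effect and no enzyme buffer wells for full effect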
# Target sequence (Q9BQF6 706-1050 limits assumed): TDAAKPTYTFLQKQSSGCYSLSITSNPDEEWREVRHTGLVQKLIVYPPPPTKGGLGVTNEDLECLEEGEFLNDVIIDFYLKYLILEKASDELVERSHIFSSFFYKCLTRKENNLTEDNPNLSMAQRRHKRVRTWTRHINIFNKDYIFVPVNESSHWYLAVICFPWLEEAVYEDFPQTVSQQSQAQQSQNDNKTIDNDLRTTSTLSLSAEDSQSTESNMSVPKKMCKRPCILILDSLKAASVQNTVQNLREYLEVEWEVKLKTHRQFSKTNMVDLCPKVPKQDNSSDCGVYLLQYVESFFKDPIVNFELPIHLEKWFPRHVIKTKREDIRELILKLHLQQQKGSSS
# PPC-1+TRAIL kill = compounds killing PPC-1 cancer cells with TRAIL present (potentiator screen, no TRAIL-free arm) | cell killing (% activity), % at 4 µM or 5 µM | PPC-1 cells + TRAIL, ATPLite viability luminescence | 220,000 tested, 0.41% active | AID 1443;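 active = cell killing above 50% in the first pass at 4 µM, then a duplicate retest at 5 µM averaging 50% or more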;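 note: plate controls were cells with TRAIL plus DMSO for no effect and medium-only wells lacking cells for full effect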
# SENP8 block-2 = inhibitors of human SENP8 protease | Q96LD8 | recombinant SENP8, Nedd8 substrate fluorescence | inhibition, % at 20 µM | 360,000 tested, 0.64% active | AID 602440; in the data active = inhibition mostly above about 40%, no sharp cut-off; inactive = mostly below about 27%
# TRAIL sens C8 = caspase-8 TRAIL sensitization. NB7+C8 cells + TRAIL, ATPlite viability luminescence. 360,000 tested, 1% active. inhibition (viability loss, TRAIL sensitization), % at 10 µM;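 active = compounds causing at least 50% loss of cell viability in the single-dose screen, relative to plate controls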
# Numbers without * were called inactive; / = no result given; ! = not active in a repeat.
SMILES,SENP6 inh,SENP8 block-1,SENP7 block,PPC-1+TRAIL kill,SENP8 block-2,TRAIL sens C8
O=C(CCN1C(=O)S/C(=C\c2ccccc2)C1=O)N1CCCCC1,-5.8,-6.4,-5.2,/,14.8,5.5
CCC(=O)N1CCCc2cc(S(=O)(=O)N3CCN(c4ccccc4F)CC3)ccc21,-14.5,-11.0,-9.2,8.4,1.0,83.2*
CC1(C)OC(c2ccccc2)=C/C(=C/C=C2C(=O)c3ccccc3C2=O)O1,-15.1,8.2,2.7,/,59.0*,5.7
O=C(Nc1cc(C(=O)Nc2ccccc2C(=O)O)cc(C(=O)Nc2ccccc2C(=O)O)c1)c1ccccc1,15.7,9.7,-1.0,/,-1.7,-3.7
CCc1ccc2c(c1)c(N=NC1=NC(=O)CS1)c(O)n2CC,-32.1,-7.5,-0.1,16.6,41.7*,-0.4
Cc1ccc(-c2nn(Cc3ccccc3)cc2/C=C/C(=O)O)cc1,-12.2,-6.3,-3.1,2.1,17.9,3.6
COc1ccc(-n2nnnc2SCC(=O)Nc2cccc(O)c2)cc1,8.3,0.1,-8.0,/,9.9,-5.3
Nc1ccccc1C#CC(=O)c1ccccc1,-9.7,-0.4,7.9,/,14.6,64.2*
CCc1ccc(/C=N/NC(=O)c2c[nH]c3ccccc23)s1,8.2,-12.7,-4.0,18.9,-6.1,54.5*
Cc1ccc(NC(=O)COC(=O)C2=NN(c3ccccc3)C(=O)CC2)c(Br)c1,0.2,-2.1,2.9,/,2.9,1.3
O=[N+]([O-])c1ccc(O)c(/C=N/n2cnc3ccccc32)c1,75.9*,56.0*,29.9,34.2,12.6,5.4
Cc1ccccc1OCC(=O)Nc1ccc(N2CCN(C)CC2)c(Cl)c1,-19.8,-1.8,0.8,/,5.9,29.2
CCCCN(CC)S(=O)(=O)c1ccc(C(=O)N=c2sc3cc(NC(C)=O)ccc3n2C)cc1,14.4,-2.1,1.2,9.1,-265.0,61.3*
COc1cc(/C=C2/SC(=S)N(Cc3ccccc3)C2=O)cc(Cl)c1O,/,/,/,/,46.3*,0.3
C[C@@H]1CN([C@H](C)CO)C(=O)CCCn2nncc2CO[C@H]1CN(C)C(=O)NC1CCCCC1,/,/,/,/,6.7,5.6
O=C(CN1C(=O)S/C(=C/c2ccc(N3CCOCC3)cc2)C1=O)N1CCOCC1,-0.4,-5.9,1.7,49.3,-30.5,61.2*
O=C(Nc1cccc2nsnc12)c1cccs1,57.8*!,16.3,50.1*!,25.7,-288.3,15.8
CS(=O)(=O)Nc1cccc(C2=NN(C(=O)CCCC(=O)O)C(c3cccs3)C2)c1 (stereo unspecified),-3.4,-2.8,-5.6,/,14.7,-6.5
CC1(C(=O)NCc2ccccc2)CCC(=O)N1CCOc1ccccc1 (stereo unspecified),/,/,/,/,14.8,8.9
CCc1ccc(C2C(=O)c3ccccc3C2=O)cc1,5.4,28.5,13.1,/,14.4,28.5
Cc1ccc(C2=NNC(=Nc3ccc(F)cc3)SC2)cc1,/,/,/,12.3,-31.5,14.8
O=C(Nc1ccc2c(c1)OCCO2)c1ccc(Cl)c([N+](=O)[O-])c1,19.7,-10.0,10.8,20.4,18.0,34.1
C=C1CC2(CC(c3ccccc3)OC(c3ccccc3)C2)OC1=O (stereo unspecified),/,/,/,/,-3.5,64.2*
CC(/C=C/c1cccc([N+](=O)[O-])c1)=N/NC(=O)c1cccnc1,5.2,-0.1,4.5,11.5,11.9,10.4
COc1cc(OC)cc(C(=O)/C=C2\Sc3ccccc3N2C)c1,18.2,-14.2,3.0,7.5,-72.7,2.3
SMILES,SENP6 inh,SENP8 block-1,SENP7 block,PPC-1+TRAIL kill,SENP8 block-2,TRAIL sens C8
CNC(=O)c1c(NC(=O)C2=COCCO2)sc2c1CCC(C)C2 (stereo unspecified),9.6,4.7,-2.0,/,-295.8,-1.3
C#CCSc1nnc(-c2ccc(O)cc2)o1,40.0,9.8,12.8,25.2,11.9,2.4
O=C(/C=C/C(Cl)(Cl)Cl)Nc1ccc(Cl)cc1,/,/,/,/,6.7,92.9*
Cc1cc(-c2nc3cc(F)ccc3s2)ccc1N,/,/,/,/,-466.9,73.4*
CS(=O)(=O)N1CCCCC1CCN1CCCCC1 (stereo unspecified),/,/,/,/,9.5,-19.9
Cc1cc([N+](=O)[O-])c2ccccc2c1NS(=O)(=O)c1ccccc1,/,/,/,/,29.2,-2.4
Cc1ccc(Nc2cc(=O)oc3ccccc23)c(C)c1,-2.2,-4.8,-2.3,5.1,7.6,15.0
Cc1ccc(C2(c3ccccc3)NC(=O)N(CC(=O)NCc3ccco3)C2=O)cc1C (stereo unspecified),-13.6,-7.5,-3.8,/,8.6,8.0
Cc1sc(NC(=O)C2C3CCC(O3)C2C(=O)O)nc1-c1ccc(CC(C)C)cc1 (stereo unspecified),55.8*,4.3,14.1,29.7,12.4,12.0
CC(=O)Oc1ccccc1C(=O)C=Cc1cccc([N+](=O)[O-])c1,/,/,/,/,1.7,64.8*
COc1cc2ccccc2cc1C(=O)Nc1sc2c(c1C(N)=O)CCN(C(C)C)C2,4.8,-3.6,-6.9,/,-383.0,82.7*
O=C(c1ccoc1)N1CCN(c2cc(-c3cccc(F)c3)nc3cc(-c4cccc(Cl)c4)nn23)CC1,/,/,/,/,-420.4,32.7
CNC[C@H](Cc1ccccc1)NC[C@@H](Cc1cccc2ccccc12)NCCc1ccc(C)cc1,-23.6,-18.6,-1.5,/,24.2,95.0*
CCOc1cc(C)nc(N2CCC(C(=O)NC3CC3)CC2)n1,/,/,/,/,-69.2,-0.1
Nc1cc(S(=O)(=O)Nc2ccccc2Cl)ccc1N1CCCCC1,2.5,12.1,4.9,/,21.4,21.3
CN(C)C(=O)N1CCN(c2nc(-c3ccccc3)cs2)CC1,-16.2,-0.2,3.9,/,19.5,58.3*
NC(=O)c1ccccc1NC(=O)/C=C/c1ccccc1,65.6*,21.9,40.1,41.4,-86.0,60.3*
O=C(/C=C/c1ccc2c(c1)OCO2)Nc1c(C(=O)O)[nH]c2ccccc12,-11.1,4.8,2.8,49.6,9.6,51.6*
COc1ccc(N2Cc3ccc(C(=O)N/N=C\c4ccc(O)cc4O)cc3C2)cc1,6.3,6.6,6.5,/,/,/
CCc1ccc(C2=NNC(=Nc3cccc(S(=O)(=O)N(C)C)c3)SC2)cc1,-6.3,-9.1,5.5,2.2,-26.9,70.9*
COC(=O)C1=C(C)NC(C)=C(C(=O)OC)C1c1ccc2ccccc2n1,-7.9,-8.7,-5.3,29.4,-484.2,1.4
CC(=O)n1cc(N(C(=O)CCl)c2ccc(Cl)cc2)c2ccccc21,-23.7,3.7,-0.1,38.6,16.7,93.9*
Nc1ccc(-c2nc3ncccc3o2)c(O)c1,5.4,-5.0,-3.9,/,-284.7,8.3

# Screening data deposited in PubChem BioAssay by Sanford-Burnham Center for Chemical Genomics.
